Screening results from PubChem BioAssay.
Compounds with a hit are over-represented: about 1.6% of the library has one in this group of screens.
LMNA splice mod – LMNA splicing modulation. 200,000 tested, 0.01% active. AID 1487. Potency, µM (titrated, usually from 46.1 µM), hits mostly inhibitors. HeLa LMNA splicing GFP/RFP minigene ratio, 48 h; active = well fitted inhibition curve with a large enough effect in the signal ratio, with a control signal flat, not every such curve was filed as active; inconclusive = small, poorly fitted or top-dose-only effect, or effect the other way, or a change in a side signal; the % refers to the signal ratio
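Read-out is the ratio of GFP to DsRed2 object intensity, acquired by 488 nm laser-scanning cytometry on HeLa lamin A-EGFP minigene reporter cells. Compound incubation 48 hrs at 37 °C in Opti-MEM with 2% FBS; DMSO 0.5% final.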
HttQ103 aggreg – mutant huntingtin aggregation inhibition. PC12 HttQ103-GFP aggregates, Acumen cytometry, 40 h. Potency, µM (top dose mostly 46.1 µM), actives largely listed as inhibitors. 220,000 tested, 1.1% active; note: nearly all actives have a fitted effect of over 60% in size
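Quantitative HTS on tebufenozide-induced (100 nM) PC12 cells stably expressing polyQ103 Huntingtin exon 1–GFP. Reduction of bright GFP aggregates, detected by laser scanning cytometry after lysis, identified actives across the titration.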
HTT ATP protect – Huntington cell model cytoprotection by ATP luminescence | PC12 HTT-Q103 induced, cytoprotection, ATP luminescence, 40 h | Potency, µM (top dose mostly 56.4 µM), hits mostly activators | 230,000 tested, 0.14% active | AID 1471; note: nearly all actives have a fitted effect of over 45% in size
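Readout: ATPlite luminescence (ATP level). Model: stable PC12, inducible Htt exon1 Q103-GFP. Inducer: tebufenozide, 100 nM final. Compounds: dose series. No G418 in medium.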
NPSR antagonist – neuropeptide S receptor (human) antagonism, cAMP. Q6W5P4. CHO-NPSR cells, cAMP TR-FRET, antagonist mode. Potency, µM (series often up to 38.3 µM), most hits filed as inhibitors. 220,000 tested, 1% active. AID 1461; note: nearly all actives have a fitted effect of over 50% in size
Target sequence (Q6W5P4 whole entry, looked up): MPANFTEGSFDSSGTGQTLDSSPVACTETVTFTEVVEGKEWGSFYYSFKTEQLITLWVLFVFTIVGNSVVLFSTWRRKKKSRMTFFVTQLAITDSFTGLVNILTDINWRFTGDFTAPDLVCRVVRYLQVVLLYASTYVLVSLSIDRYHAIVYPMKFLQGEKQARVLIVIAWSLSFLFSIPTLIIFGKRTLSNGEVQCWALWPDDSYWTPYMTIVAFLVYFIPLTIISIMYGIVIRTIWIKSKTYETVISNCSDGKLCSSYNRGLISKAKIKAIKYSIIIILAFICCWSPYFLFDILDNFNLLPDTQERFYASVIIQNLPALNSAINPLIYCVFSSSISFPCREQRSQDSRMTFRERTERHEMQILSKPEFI
IMPase Li cell – IMPase inhibition in cells with lithium potentiation; Potency, µM (doses to about 59.4 µM), most hits filed as inhibitors; CHO-M1 cells, IP1 TR-FRET (IP-One), carbachol + lithium; 210,000 tested, 0.35% active;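 note: IP1 builds up when IMPase is blocked and the TR-FRET signal falls; nearly all actives have a fitted effect of over 50% in size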
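Concentration–response in CHO-M1 cells, lithium-potentiated; 30 min at 37C. IP1 detected by competitive TR-FRET after 10 min lysis at RT. Hill-fitted AC50.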
IMPase cell inh – membrane-permeable compound that blocks inositol monophosphatase | P97697 | CHO-M1 cells, IP1 accumulation, HTRF TR-FRET ratio | inhibition (IP1 accumulation), % at 46.1 µM | 120,000 tested, under 10 active | AID 901; active = well fitted curve in the direction sought with a large enough effect in the signal ratio, not every such curve was filed as active; inconclusive = small, poorly fitted or top-dose-only effect, or a change in a side signal; inactive = no such curve, though single readings can be large or run the other way; the % refers to the signal ratio;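 note: cells stimulated with carbachol in lithium chloride buffer; higher means more IMPase inhibition seen as more IP1 and lower FRET ratio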
Target sequence (P97697 whole entry, looked up): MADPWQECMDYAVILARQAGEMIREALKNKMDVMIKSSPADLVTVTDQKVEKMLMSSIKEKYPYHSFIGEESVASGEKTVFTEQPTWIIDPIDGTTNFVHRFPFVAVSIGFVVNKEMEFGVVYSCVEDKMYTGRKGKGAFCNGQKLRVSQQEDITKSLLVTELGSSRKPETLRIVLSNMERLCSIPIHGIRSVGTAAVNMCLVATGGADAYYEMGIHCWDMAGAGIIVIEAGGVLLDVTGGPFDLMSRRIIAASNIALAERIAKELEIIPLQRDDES
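In this qHTS, compounds (final up to 46 uM) act on CHO-M1 cells that are then activated through the M1 receptor with carbachol, in pH 7.4 buffer containing 50 mM LiCl, for 30 min. IP1 accumulation is quantified by the IP-One immunoassay.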
Hits are given with their value; . = inactive; ? = inconclusive; / = no result given; [ ] = another dose, or the depositor's remark. Unless noted, calls come from the whole dose curve; as a rule, active = well fitted curve in the direction sought with a large enough effect; inconclusive = small, poorly fitted or top-dose-only effect, or another doubt; inactive = no such curve, though single readings can be large; an effect the other way counts as inactive or inconclusive.

SMILES | LMNA splice mod | HttQ103 aggreg | HTT ATP protect | NPSR antagonist | IMPase Li cell | IMPase cell inh
CC[n+]1c(/C=C2\Sc3ccccc3N2C)ccc2cccc(C)c21 | ? | 1µM | .[10 µM] | 10µM | ? | /
CCOC(=O)c1c(NC(=O)C2C3C=CC(CC3)C2C(=O)O)sc(C)c1C (stereo not given) | . | . | .[10 µM] | . | . | /
COC(=O)c1c(NC(=O)CS(=O)(=O)c2ccc(C)cc2)sc2c1CCCCC2 | . | / | / | / | / | /
Cc1cccc([C@H]2[C@@H]3C=CCC[C@@H]3C(=O)N2Cc2ccccc2)c1 | / | / | . | / | . | /
Cc1ccc2nc(-c3ccc(N)cc3)sc2c1S(=O)(=O)O | / | / | . | / | ? | /
COC(=O)c1cc(C)sc1NC(=O)C1C2C=CC(CC2)C1C(=O)O (stereo not given) | ? | . | / | . | 10µM | /
FC(F)(F)c1cnc(C(c2ccccn2)c2ncn[nH]2)c(Cl)c1 (stereo not given) | ? | 13µM | .[10 µM] | . | . | /
COc1ccc(C)cc1NS(=O)(=O)c1cnc(N)nc1 | . | / | / | / | / | /
CCN(CC)c1ccc2cc(-c3nc4ccccc4[nH]3)c(=O)oc2c1 | ? | 0.316µM | .[10 µM] | ? | . | .
COc1ccc(-n2cc(C(=O)c3ccccc3O)cn2)cc1 | / | . | . | . | . | /
COc1ccc(CN(C)C(=O)CCl)cc1 | / | 12.6µM | ? | . | . | /
Cc1nn(C)c(Cl)c1/C=C/C(=O)O | / | . | .[10 µM] | . | . | /
CCNc1ncc2nc(CCc3ccccc3)c(=O)n(C[C@H]3CCCO3)c2n1 | ? | / | . | / | . | /
COc1ccc(CNC(=O)CSc2nc(-c3ccccc3)cc(-c3cccs3)c2C#N)cc1 | . | .[9.22 µM] | . | 10µM | . | .
Cc1cc(C)n(-c2nc(C)nc(N)n2)n1 | . | 0.794µM | . | . | . | .
Cc1csc(NC(=O)CSc2nnc(-c3ccncc3)n2C)n1 | . | 0.0008µM | . | . | . | ?
COc1cccc2cc(C(=O)C3=C(O)C(=O)N(Cc4ccco4)C3c3cccnc3)oc12 (stereo not given) | . | . | . | 7.94µM | 10µM | ?
Cc1nn(-c2ccccc2)c(Cl)c1/C=C1\SC(=S)N(CCCCCC(=O)O)C1=O | / | .[9.22 µM] | .[10 µM] | . | / | /
CC(SCc1ccccc1)C(=O)Nc1ccc(F)cc1 (stereo not given) | . | . | / | . | . | /
Cc1cc(C)n(C(=O)/C(C#N)=N/Nc2cc(Cl)cc(Cl)c2)n1 | .[9.22 µM] | 12.6µM | . | . | . | /
CN1CCN([C@@H]2Cc3ccccc3Sc3ccc(Cl)cc32)CC1 | / | / | .[1.9 µM] | / | / | .
Cc1ccc(C)c(CSCC(=O)NCc2cccs2)c1 | / | . | 3.55µM | . | . | /
CC(=O)c1c(C)nc2ccc(Br)cc2c1C(=O)O | . | ? | . | . | 1µM | ?
Clc1ccc(CSC2=NCCN2)cc1Cl | / | / | .[10 µM] | / | . | /
O=c1cc(N2CCCCC2)c(-c2ccccc2)n[nH]1 | . | . | . | . | . | /
SMILES | LMNA splice mod | HttQ103 aggreg | HTT ATP protect | NPSR antagonist | IMPase Li cell | IMPase cell inh
C=CCOC(=O)N[C@@H](CCc1ccccc1)C(C(C)=O)C(C)=O | / | / | ? | / | . | /
Cc1noc(C)c1-c1nccc(N2CCNCC2)n1 | . | / | . | / | . | /
CCOC(=O)/C(=N/Nc1ccc(Cl)cc1)Sc1nnnn1-c1ccc(C)cc1 | ? | 2.51µM | .[10 µM] | . | . | .
COc1cc([N+](=O)[O-])cc(/C=N/NC(=O)C(C)Nc2ccccc2C)c1O (stereo not given) | ? | 12.6µM | .[10 µM] | . | . | /
CC(=O)N/N=C/c1ccc([N+](=O)[O-])o1 | / | 31.6µM | . | / | / | /
CN(C)CCCN1C(=O)C(O)=C(C(=O)c2cc3ccccc3o2)C1c1ccccc1 (stereo not given) | . | . | . | ? | 10µM | ?
CC(C)CNC(=O)COC(=O)c1c2c(nc3ccccc13)/C(=C/c1cccs1)CC2 | ? | 5.62µM | .[10 µM] | . | / | ?
O=C(O)C1(C(=O)O)CCN(S(=O)(=O)c2ccccc2)CC1 | / | / | .[10 µM] | / | . | /
CCN(CC)c1ccc2cc(-c3nc(-c4ccc(OC)cc4)cs3)c(=O)oc2c1 | ? | 2.82µM | .[10 µM] | . | . | .
CCCCC(CC)CNC(=O)CC1Nc2c3ccccc3nc(=S)n2C1=O (stereo not given) | / | . | ? | . | 12.6µM | /
Cc1cc(=O)[nH]c(SCC(=O)Nc2cccc3ccccc23)c1C#N | ? | 3.2µM | . | . | . | .
Cc1nn(-c2ccccc2)c(Cl)c1CN(C(=O)CCl)c1cccc2ccccc12 | ? | 12.6µM | .[1.9 µM] | ? | . | .
CC1(C)O[C@@H]2O[C@H]([C@H](O)CO/N=C3/[C@H]4O[C@@H]4[C@@H](O)[C@H]4[C@H]3CCn3c(=O)n(-c5ccccc5)c(=O)n34)[C@@H](O)[C@@H]2O1 | / | / | .[10 µM] | / | / | /
O=C(Nc1nc2ccc(S(=O)(=O)N3CCCCC3)cc2s1)c1cccnc1 | . | . | . | . | . | .
O=C(O)c1cccc(N2C(=O)/C(=C/c3ccc(SCc4ccc(Cl)cc4)o3)SC2=S)c1 | ? | . | 20µM | . | . | /
Cn1c(=O)c(=O)n(C)c2cc(S(=O)(=O)NCCOc3ccccc3)ccc21 | . | . | . | . | . | /
CC(C)(C)CC(=O)Nc1nnc(-c2cccs2)s1 | . | . | .[10 µM] | . | 11µM | .[1.84 µM]
COc1cc2ccc(=O)oc2cc1OCC(O)C(C)(C)O (stereo not given) | / | .[9.22 µM] | .[10 µM] | . | / | /
CCC(C)NC(=O)CSc1nc(-c2cccs2)cc(C(F)(F)F)n1 (stereo not given) | . | 13µM | .[10 µM] | ? | . | .
C=CCn1c(NCc2cc(C)ccc2O)nc2ccccc21 | . | . | . | . | . | .
CCc1nnc(NC(=O)CSc2nc(-c3ccccc3)cc(-c3ccc(F)cc3)c2C#N)s1 | ? | . | . | 10µM | 10µM | .
NC(=O)c1ccc(NC(=O)COC(=O)c2c3c(nc4ccccc24)/C(=C\c2cccs2)CCC3)cc1 | ? | ? | .[0.074 µM] | . | . | /
Cc1cc(NC(=O)CSc2nc(-c3ccccc3)c(C#N)c(=O)[nH]2)no1 | . | . | .[0.074 µM] | 7.9µM | 7.9µM | ?
COc1ccc(/C=C(\C#N)C(N)=O)c(OC)c1 | / | / | .[10 µM] | / | . | /
COC(=O)c1c(C)n(-c2ccccc2)c2ccc(O)cc12 | . | . | . | . | . | .
SMILES | LMNA splice mod | HttQ103 aggreg | HTT ATP protect | NPSR antagonist | IMPase Li cell | IMPase cell inh
O=C(O)c1nnsc1-c1ccc(-c2snnc2C(=O)O)cc1 | / | / | .[10 µM] | / | . | /
Cc1cc(Nc2ccccc2)nc(-c2ccccc2O)n1 | . | ? | .[0.074 µM] | ? | . | .
O=S1(=O)Nc2c(ccc3cccnc23)-c2ccccc21 | ? | ? | .[0.074 µM] | 3.16µM | . | .
CC(=O)N1CC(=O)N=C1SCC(=O)Nc1nc(-c2ccccc2)c(-c2ccccc2)s1 | ? | ? | .[10 µM] | 10µM | . | /
Cc1nn2c(N)c(C#N)cnc2c1-c1ccccc1 | . | . | .[1.9 µM] | . | . | .
CC(C)(C)OC=O | / | / | . | / | . | /
Cc1ccc2oc3c(c(=O)c2c1)C(c1cccc(O)c1)N(Cc1ccccc1Cl)C3=O (stereo not given) | / | / | / | / | / | .
